Data taken from PubChem BioAssay AID488853 (National Center for Advancing Translational Sciences (NCATS), 2010).
Calls of active or inactive are those of the source. The call rests on the fitted dose curve; in most records, active means well fitted curve in the direction sought with a large enough effect; inconclusive means small, poorly fitted or top-dose-only effect, or another doubt; inactive means no such curve, though single readings can be large or run the other way.

What follows are compounds tested against Lysosomal acid glucosylceramidase (Homo sapiens) (UniProt P04062) (assay: qHTS Assay for Inhibitors and Activators of N370S glucocerebrosidase as a Potential Chaperone Treatment of Gaucher Disease: Activity in Non-Mutant Spleen Using Alternate Substrate Confirmation for Probe SAR). Details: human spleen homogenate, resorufin-glucoside fluorescence, 40 min; series mostly up to 57.5 µM; activity change, negative = inhibition: at the top concentration.
Excerpt: NIH Chemical Genomics Center [NCGC] NIH Molecular Libraries Probe Production Centers Network [MLPCN] MLPCN Grant: MH086442-01 Assay Submitter (PI): Wei Zheng Glucocerebrosidase (GC) catalyzes the hydrolysis of beta-glucocerebroside to glucose and ceramide in lysosomes. Mutations in the glucocerebrosidase gene result in Gaucher disease, an autosomal recessive lysosomal storage disorder. Many of the mutations encountered in patients with Gaucher disease are missense alterations that may cause misfolding, decreased stability and/or mistrafficking of this lysosomal protein. […] These inhibitors include iminosugar analogs and three non-iminosugar inhibitors identified from a previous HTS of 62,000 compounds with the wild type recombinant enzyme. However, the enhancement of enzyme activity by the chaperone action of an enzyme inhibitor must be balanced against the direct inhibition of the enzyme. An enzyme activator could also function as a chaperone by binding to the enzyme and helping to correct its misfolding and mistrafficking. While activators for GC have not yet been identified, they may have better therapeutic potential than inhibitors. Therefore the discovery and development of chemical activators may provide a new strategy for the chaperone therapy. We have optimized a new assay using N370S mutant GC derived from the spleen of a Gaucher patient. […] In addition, the MLPCN compound library has expanded, which increases the chance of finding new and better probes. This confirmation assay tests for compound activity in spleen homogenate containing wildtype enzyme using an alternate resorufin-based substrate.
NCGC Assay Protocol Summary: This is a fluorogenic enzyme assay with resorufin-beta-D-glucopyranoside as the substrate and wildtype glucocerebrosidase from human spleen homogenate as the enzyme preparation. Upon the hydrolysis of this fluorogenic substrate, the resulting product, […] which can be detected by a standard fluorescence plate reader. Data were normalized to the controls for basal activity (without enzyme) and 100% activity (with enzyme). The AC50 values were determined from concentration-response data modeled with the standard Hill equation. Assay buffer: 50 mM citric acid (titrated with potassium phosphate to pH 5.0), 100 mM potassium chloride, 10 mM sodium chloride, 1 mM magnesium chloride, 0.01% Tween-20. 1536-well assay protocol: (1) Add 2 ul/well of spleen homogenate (27 ug final) (2) Add 23 nL compounds in DMSO solution. The final titration was 0.5 nM to 58 uM. (3) Add 2 ul of substrate (1 mM final) (4) Incubate at 37C for 40 min. (5) Add 2 ul stop solution (1M NaOH and 1M Glycine mixture, pH 10) (6) Detect the assay plate in a ViewLux plate reader (PerkinElmer) with Ex=365 nm and Em=440nm. Keywords: Glucocerebrosidase, beta-glucosidase, Gaucher Disease, pharmacological chaperone, chaperone therapy, high throughput screening, glucocerebrosidase inhibitor, MLSMR, MLSCN, NIH Roadmap, qHTS and NCGC

Lysosomal acid glucosylceramidase (Homo sapiens), sequence (P04062 whole entry, looked up): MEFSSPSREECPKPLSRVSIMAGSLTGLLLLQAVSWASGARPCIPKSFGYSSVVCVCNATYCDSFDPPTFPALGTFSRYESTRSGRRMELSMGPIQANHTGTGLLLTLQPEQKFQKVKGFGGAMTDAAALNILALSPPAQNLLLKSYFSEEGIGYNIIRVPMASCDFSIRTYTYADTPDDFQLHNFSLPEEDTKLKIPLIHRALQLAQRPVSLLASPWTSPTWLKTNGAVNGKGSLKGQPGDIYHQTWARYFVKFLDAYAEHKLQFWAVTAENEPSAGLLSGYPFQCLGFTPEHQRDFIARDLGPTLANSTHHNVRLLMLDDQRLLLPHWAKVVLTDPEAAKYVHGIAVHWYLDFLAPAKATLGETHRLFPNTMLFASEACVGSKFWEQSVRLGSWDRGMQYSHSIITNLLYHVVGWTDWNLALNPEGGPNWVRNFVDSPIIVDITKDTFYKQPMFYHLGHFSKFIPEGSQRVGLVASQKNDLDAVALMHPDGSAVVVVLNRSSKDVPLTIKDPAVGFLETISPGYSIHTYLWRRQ

Activity change, negative = inhibition, inactive:
Cc1cc(C)n2ncc(C(=O)NCc3ccccc3)c2n1 -0.52%
COc1cc(NC(=O)c2cnn3c(C)cc(C)nc23)cc(OC)c1OC 0.165%
Cc1cc(C)n2ncc(C(=O)NCc3ccco3)c2n1 0.187%
CC(=O)Nc1ccccc1NC(=O)c1cnn2c(C)cc(C)nc12 -0.516%
Cc1cc(C)n2ncc(C(=O)Nc3ccncc3)c2n1 0.187%
Cc1cc(C)n2ncc(C(=O)Nc3ccc(C#N)cc3)c2n1 -0.516%
COc1ccc(NC(=O)c2cnn3c(C)cc(C)nc23)cc1OC 0.165%
CNC(=O)c1cnn2c(C)cc(C)nc12 -0.52%
Cc1cccc(NC(=O)c2cnn3c(C)cc(C)nc23)c1 -0.516%
COc1ccc(NC(=O)c2cnn3c(C)cc(C)nc23)cc1Cl -0.516%
Cc1cc(C)n2ncc(C(=O)Nc3ccccc3)c2n1 -17%
CC(=O)c1ccc(NC(=O)c2cnn3c(C)cc(C)nc23)cc1 0.165%
CC(=O)Nc1ccc(NC(=O)c2cnn3c(C)cc(C)nc23)cc1 -0.516%
CC(=O)c1cccc(NC(=O)c2cnn3c(C)cc(C)nc23)c1 0.165%
Cc1cc(C)n2ncc(C(=O)NC3CCCCC3)c2n1 -14.7%
O=C(Nc1cnn(Cc2ccc(F)cc2)c1)c1cnn2c(C(F)F)cc(-c3ccccc3)nc12 0.187%
Cc1cc(C)n2ncc(C(=O)Nc3cccc(C(F)(F)F)c3)c2n1 0.165%
C#Cc1ccc(NC(=O)c2cnn3c(C)cc(C)nc23)cc1 0.187%
Cc1cc(C)n2ncc(C(=O)Nc3ccccc3C)c2n1 -0.516%
Cc1cc(C)n2ncc(C(=O)Nc3ccc(Br)cc3)c2n1 21.4%
COc1ccc(NC(=O)c2cnn3c(C)cc(C)nc23)cc1 -0.516%
Cc1cc(C)n2ncc(C(=O)Nc3ccc(S(C)(=O)=O)cc3)c2n1 21.7%
Cc1cc(C)n2ncc(C(=O)Nc3ccc4c(c3)CCC4)c2n1 -0.52%
Cc1cc(C)n2ncc(C(=O)Nc3ccc(C(F)(F)F)cc3)c2n1 0.165%
Cc1cc(C)n2ncc(C(=O)N3CCCC3)c2n1 -0.52%
Cc1cc(C)n2ncc(C(=O)Nc3ccc(C(C)(C)C)cc3)c2n1 -0.516%
Cc1cc(C)n2ncc(C(=O)Nc3cccc(C#N)c3)c2n1 -0.52% [at 19 µM]
CCc1ccc(NC(=O)c2cnn3c(C)cc(C)nc23)cc1 -0.52%
Cc1cc(C)n2ncc(C(=O)NCC(C)C)c2n1 -0.52%
Cc1cc(C)n2ncc(C(=O)Nc3ccc(C)c(C)c3)c2n1 0.165%
Cc1cc(C)n2ncc(C(=O)Nc3ccc4c(c3)OCCO4)c2n1 0.165%
COc1ccc(NC(=O)c2cnn3c(C)cc(C)nc23)cc1F 14.9%
Cc1cc(C)n2ncc(C(=O)NC(C)C)c2n1 -0.52%
Cc1cc(C)n2ncc(C(=O)Nc3ccc4c(c3)OCO4)c2n1 0.165%
Cc1ccc(NC(=O)c2cnn3c(C)cc(C)nc23)cc1 -0.516%
Cc1ccc(NC(=O)c2cnn3c(C)cc(C)nc23)c(C)c1 -0.516%

outcome, inactive:
Cc1cc(C)n2ncc(C(=O)NC3CCC(C(C)(C)C)CC3)c2n1 (configuration not stated)
